From PubChem BioAssay (Tox21)
Inconclusive results are not listed. Active and inactive are the calls of the source. Unless noted, calls come from the whole dose curve; as a rule, active = well fitted curve in the direction sought with a large enough effect in the repeat runs; inconclusive = weak or mixed curves; inactive = no such curve, though single readings can be large; an effect the other way counts as inactive or inconclusive.

Tests used:
[1] = A CellTox Green Cytotoxicity Assay to monitor cytotoxicity in HepG2 cells - 16 hour (AID 1224876); note: nearly all actives have a fitted effect of over 45% in size; note: potency is the fitted concentration of half-maximal effect
In short: (§1)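 Continuous culture of HepG2 cells with a membrane-impermeant DNA dye; rising fluorescence marks dead cells. Compound exposure lasted up to 40 h at 37 C, with reads every 8 h from 0 h.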

[2] = qHTS RealTime-Glo MT Cell Viability Assay in HepG2 cells - 32 hour (AID 1224877); note: nearly all actives have a fitted effect of over 55% in size
In short: (§2)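 Tox21 10K library screened in qHTS format on HepG2 cells carrying RealTime-Glo reagents. Compounds were added after a 5 h preincubation, and the luminescent signal from continuous culture was measured repeatedly during 40 h treatment.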

[3] = A CellTox Green Cytotoxicity Assay to monitor cytotoxicity in HepG2 cells - 24 hour (AID 1224878); note: nearly all actives have a fitted effect of over 45% in size; note: potency is the fitted concentration of half-maximal effect
In short: as §1

[4] = A CellTox Green Cytotoxicity Assay to monitor cytotoxicity in HepG2 cells - 40 hour (AID 1224879); note: nearly all actives have a fitted effect of over 40% in size; note: potency is the fitted concentration of half-maximal effect
In short: as §1

[5] = qHTS RealTime-Glo MT Cell Viability Assay in HEK293 cells - 0 hour (AID 1224880); note: top concentration of the series differs between compounds; nearly all actives have a fitted effect of over 45% in size
In short: (§3)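 qHTS format; HEK293 cells with NanoLuc/prosubstrate reagent, 37 C/5% CO2 for 5 h pre-dosing; compounds 23 nL in DMSO; luminescence at each time point reflects viable cells.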

[6] = A CellTox Green Cytotoxicity Assay to monitor cytotoxicity in HEK293 cells - 32 hour (AID 1224881); note: nearly all actives have a fitted effect of over 40% in size; note: potency is the fitted concentration of half-maximal effect
In short: (§4)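 Each value comes from one timepoint of a single continuous run in which HEK293 cells with CellTox Green were exposed to compound for up to 40 h at 37 C, dye fluorescence rising with cell death.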

[7] = A CellTox Green Cytotoxicity Assay to monitor cytotoxicity in HepG2 cells - 0 hour (AID 1224882); note: nearly all actives have a fitted effect of over 35% in size; note: potency is the fitted concentration of half-maximal effect
In short: as §1

[8] = A CellTox Green Cytotoxicity Assay to monitor cytotoxicity in HepG2 cells - 32 hour (AID 1224883); note: nearly all actives have a fitted effect of over 50% in size
In short: as §1

[9] = qHTS RealTime-Glo MT Cell Viability Assay in HepG2 cells - 16 hour (AID 1224885); note: nearly all actives have a fitted effect of over 50% in size
In short: as §2

[10] = qHTS RealTime-Glo MT Cell Viability Assay in HEK293 cells - 24 hour (AID 1224886); note: nearly all actives have a fitted effect of over 50% in size; note: potency is the fitted concentration of half-maximal effect
In short: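 Luminescence generated by NanoLuc from substrate produced by living HEK293 cells served as the viability signal. Each value reflects the reading at its stated time point during continuous 40 h compound exposure at 37 C.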

[11] = qHTS RealTime-Glo MT Cell Viability Assay in HEK293 cells - 8 hour (AID 1224887); note: top concentration of the series differs between compounds; nearly all actives have a fitted effect of over 50% in size
In short: as §3

[12] = A CellTox Green Cytotoxicity Assay to monitor cytotoxicity in HEK293 cells - 16 hour (AID 1224888); note: nearly all actives have a fitted effect of over 35% in size; note: potency is the fitted concentration of half-maximal effect
In short: as §4

[13] = A CellTox Green Cytotoxicity Assay to monitor cytotoxicity in HepG2 cells - 8 hour (AID 1224890); note: nearly all actives have a fitted effect of over 45% in size; note: potency is the fitted concentration of half-maximal effect
In short: as §1

[14] = qHTS assay to identify small molecule antagonists of the estrogen receptor alpha (ER-alpha) signaling pathway using the BG1 cell line in the presence of 0.1 nM 17-beta-estradiol - cell viability counter screen (AID 1259241); note: nearly all actives have a fitted effect of over 40% in size
In short: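 Following 5 days in phenol red-free medium with charcoal-stripped serum, VM7Luc4E2 cells received test compounds alongside 0.1 nM 17beta-estradiol (final) at 37C for 22 hr. Live cells were then quantified via protease-substrate fluorescence.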

[15] = qHTS assay to identify small molecule antagonists of the androgen receptor (AR) signaling pathway using the MDA cell line in the presence of 0.5 nM R1881 - cell viability counter screen (AID 1259242); note: nearly all actives have a fitted effect of over 45% in size
In short: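 Fluorescence from CellTiter-Fluor, which reports protease activity of live cells, was read 30 min after reagent addition to MDA-kb2 cells that had been incubated 16 hr with compound and 0.5 nM R1881.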

[16] = qHTS RealTime-Glo MT Cell Viability Assay in HepG2 cells - 0 hour (AID 1224889); note: nearly all actives have a fitted effect of over 50% in size
In short: as §2

[17] = biological target: Estrogen receptor (Homo sapiens) (UniProt P03372); assay: qHTS assay to identify small molecule antagonists of the estrogen receptor alpha (ER-alpha) signaling pathway using the BG1 cell line in the presence of 0.1 nM 17-beta-estradiol (AID 1259244); note: nearly all actives have a fitted effect of over 50% in size
In short: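 Quantitative high-throughput screen in VM7Luc4E2 cells: compound plus 0.1 nM E2 (final), 22 h, 37C, 5% CO2; ONE-Glo added, 30 min room temperature, luminescence measured.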

[18] = biological target: Androgen receptor (Homo sapiens) (UniProt P10275); assay: qHTS assay to identify small molecule antagonists of the androgen receptor (AR) signaling pathway using the MDA cell line in the presence of 0.5 nM R1881 (AID 1259243); note: nearly all actives have a fitted effect of over 50% in size
In short: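 Inhibition of R1881 (0.5 nM final) induced reporter signal was measured in human MDA-kb2 cells; note the MMTV promoter also responds to GR. Exposure lasted 16 hr at 37C.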

[19] = A CellTox Green Cytotoxicity Assay to monitor cytotoxicity in HEK293 cells - 8 hour (AID 1224884); note: nearly all actives have a fitted effect of over 35% in size; note: potency is the fitted concentration of half-maximal effect
In short: as §4

[20] = qHTS assay to identify small molecule phospholipidosis (PLD) inducers (AID 1259344; active = well fitted curve in the direction sought with a large enough effect; an effect the other way counts as inactive or inconclusive)
In short: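 Phospholipidosis is scored by imaging LipidTOX-stained pits in HepG2 cells exposed to compound for 24 h at 37 C; pit counts and integrated intensities per well and per cell serve as outputs.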

Measured: Potency

Sequence of Estrogen receptor (Homo sapiens) (P03372 whole entry, looked up): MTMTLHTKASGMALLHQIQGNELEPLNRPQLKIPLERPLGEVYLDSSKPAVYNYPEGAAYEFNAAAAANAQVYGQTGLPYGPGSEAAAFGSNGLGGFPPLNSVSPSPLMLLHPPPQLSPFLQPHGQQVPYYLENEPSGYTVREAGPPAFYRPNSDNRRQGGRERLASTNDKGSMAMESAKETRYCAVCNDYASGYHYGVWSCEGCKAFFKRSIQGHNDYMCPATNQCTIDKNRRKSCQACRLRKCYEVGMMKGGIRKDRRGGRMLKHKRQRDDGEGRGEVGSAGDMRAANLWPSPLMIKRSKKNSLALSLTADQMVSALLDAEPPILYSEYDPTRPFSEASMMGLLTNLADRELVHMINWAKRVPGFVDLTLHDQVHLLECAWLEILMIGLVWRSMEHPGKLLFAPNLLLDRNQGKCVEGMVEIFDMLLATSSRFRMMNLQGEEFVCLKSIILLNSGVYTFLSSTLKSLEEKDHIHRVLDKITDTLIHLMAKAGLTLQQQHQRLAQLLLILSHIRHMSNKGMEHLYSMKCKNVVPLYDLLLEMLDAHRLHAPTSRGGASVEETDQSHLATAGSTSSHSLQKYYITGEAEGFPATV
Sequence of Androgen receptor (Homo sapiens) (P10275 whole entry, looked up): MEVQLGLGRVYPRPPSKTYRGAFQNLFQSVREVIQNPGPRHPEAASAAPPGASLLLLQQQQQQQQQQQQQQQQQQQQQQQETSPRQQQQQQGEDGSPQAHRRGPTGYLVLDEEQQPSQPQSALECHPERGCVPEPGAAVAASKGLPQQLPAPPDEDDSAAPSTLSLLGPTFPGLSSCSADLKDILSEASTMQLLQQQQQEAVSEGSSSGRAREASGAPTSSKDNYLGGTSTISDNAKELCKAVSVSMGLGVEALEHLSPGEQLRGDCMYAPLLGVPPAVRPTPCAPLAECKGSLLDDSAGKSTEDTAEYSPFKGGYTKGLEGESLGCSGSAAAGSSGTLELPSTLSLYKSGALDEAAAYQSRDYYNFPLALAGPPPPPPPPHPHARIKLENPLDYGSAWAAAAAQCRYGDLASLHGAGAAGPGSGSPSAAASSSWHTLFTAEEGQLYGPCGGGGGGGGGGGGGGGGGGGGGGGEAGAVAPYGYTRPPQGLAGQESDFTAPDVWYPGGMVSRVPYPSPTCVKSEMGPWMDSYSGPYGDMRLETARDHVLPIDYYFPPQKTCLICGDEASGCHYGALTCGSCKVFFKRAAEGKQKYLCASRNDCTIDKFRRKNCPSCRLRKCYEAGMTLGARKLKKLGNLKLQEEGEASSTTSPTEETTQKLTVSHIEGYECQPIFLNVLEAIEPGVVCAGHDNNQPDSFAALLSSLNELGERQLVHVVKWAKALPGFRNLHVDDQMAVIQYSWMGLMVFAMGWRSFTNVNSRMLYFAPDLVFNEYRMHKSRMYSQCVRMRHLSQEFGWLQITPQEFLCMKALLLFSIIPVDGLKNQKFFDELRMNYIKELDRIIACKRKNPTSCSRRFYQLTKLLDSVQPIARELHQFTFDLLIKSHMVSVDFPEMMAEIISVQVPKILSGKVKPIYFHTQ

CC(C)OC(=O)CCC(=O)OC(C)C
not listed: [16] | [17] | [18] | [19] | [20]
inactive: all other assays above

CN(C)CCCCl
not listed: [10] | [18] | [19] | [20]
inactive: all other assays above

COc1ccc(CCO)cc1
not listed: [17] | [19] | [20]
inactive: all other assays above

O=C(NCN1CCOCC1)c1cnccn1
not listed: [8]
inactive: all other assays above

CC(C)C[C@@H]1[C@H](c2ccccc2)OC(=O)N1CCCN1CCCCCC1
not listed: [10] | [19] | [20]
inactive: all other assays above

Cc1ncc([N+](=O)[O-])n1CC(C)O (centres undefined)
not listed: [10] | [16] | [18]
inactive: all other assays above

OC1(c2ccc(Cl)cc2)CCNCC1
not listed: [10] | [11] | [18] | [20]
inactive: all other assays above

COC(=O)/C=C\C(=O)O
not listed: [8] | [18] | [20]
inactive: all other assays above

CC1(C)O[C@H]2CC(=O)OC[C@]23[C@H]2CC[C@@]4(C)[C@H](c5ccoc5)OC(=O)[C@H]5O[C@]54[C@]2(C)C(=O)C[C@@H]13
not listed: [8] | [18]
inactive: all other assays above

Cc1c(Cl)cccc1Cl
not listed: [8] | [18] | [20]
inactive: all other assays above

CN1CCOC(c2ccccc2)c2ccccc2C1 (centres undefined)
not listed: [10] | [17] | [18]
inactive: all other assays above

COc1cc2c(cc1OC)CN(C(=O)[C@H](C)N[C@@H](CCc1ccccc1)C(=O)O)[C@H](C(=O)O)C2
not listed: [18] | [19] | [20]
inactive: all other assays above

NCc1ccc(S(N)(=O)=O)cc1
not listed: [10] | [17] | [18] | [19]
inactive: all other assays above

CC(C)Nc1ccccc1
not listed: [18] | [19] | [20]
inactive: all other assays above

Cc1ccc(N)cc1S(=O)(=O)O
not listed: [11] | [12] | [16] | [18] | [19] | [20]
inactive: all other assays above

C[C@H]1[C@@H](c2ccccc2)NC(=O)N1C
not listed: [7] | [10] | [11] | [18] | [20]
inactive: all other assays above

COc1cc2c(cc1OC)C(=O)C(CC1CCN(Cc3ccccc3)CC1)C2 (centres undefined)
active: [4] 21.3 µM | [10] 21.3 µM
not listed: [8] | [11] | [16] | [19]
inactive: all other assays above

N#CCC(=O)NN
not listed: [8] | [18] | [19]
inactive: all other assays above

C=Cc1ccc(C(C)(C)C)cc1
not listed: [7] | [17] | [18] | [20]
inactive: all other assays above

c1ccc2c(CC3=NCCN3)cccc2c1
not listed: [7] | [17] | [18]
inactive: all other assays above

O=C(CCCl)NCCc1ccccc1
not listed: [8] | [19] | [20]
inactive: all other assays above

COc1nc(N)nc2nc[nH]c12
not listed: [8] | [10] | [11] | [18] | [19] | [20]
inactive: all other assays above

CCCCCc1cccc(=O)o1
not listed: [8] | [12] | [18] | [20]
inactive: all other assays above

CCC(C)C(C)=O (centres undefined)
not listed: [6] | [18] | [20]
inactive: all other assays above

OCCN1CCOCC1
not listed: [7] | [11] | [18] | [20]
inactive: all other assays above

COc1cc(OC)nc(O[C@H](C(=O)O)C(OC)(c2ccccc2)c2ccccc2)n1
not listed: [8] | [16] | [20]
inactive: all other assays above

O=C1NC(c2ccccc2)(c2ccccc2)C(=O)N1COP(=O)(O)O
not listed: [7] | [17] | [20]
inactive: all other assays above

CO[C@@]1(NC(=O)Cc2cccs2)C(=O)N2C(C(=O)O)=C(COC(N)=O)CS[C@@H]21
not listed: [8] | [18] | [19]
inactive: all other assays above

COc1ccc2c(c1)c1c3n2CCN(C)C3=NCC1
not listed: [8] | [11] | [18]
inactive: all other assays above

CCCCCCCCCOC(=O)CCCCC(=O)OCCCCCCC
active: [1] 24.5 µM | [3] 24.5 µM | [4] 24.5 µM | [6] 24.5 µM | [7] 27.5 µM | [19] 38.9 µM | [12] 27.5 µM | [13] 38.9 µM
inactive: [2] | [5] | [9] | [10] | [16] | [14] | [15]
